Source: the supplement of paper PMC6555819

Legend:
Experiment in all cases: PBM binding z-score (relative to random genomic background probes); higher = stronger binding; sequences stand for … in GC…GCGATTGACAGCGTAGAATGAAGG
[1] = tested on: FXR:RXRa (NR concentration 270 nM, RXRa partner concentration 90 nM)
Procedure, shortened: (§1)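 Ligand-free nuclear receptor dimers were applied to custom Agilent 4×180K protein-binding microarrays whose double-stranded probes carried direct-repeat seeds, single-nucleotide variants, half-site ablations and random human genomic background sequences in 34-nt variable regions. Incubation lasted 1 h. Binding z-scores were computed against the random background probes from regression-normalized fluorescence.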

[2] = tested on: LXRa:RXRa (NR concentration 270 nM, RXRa partner concentration 90 nM)
Procedure, shortened: as §1

[3] = tested on: LXRa homodimer (NR concentration 270 nM)
Procedure, shortened: as §1

[4] = tested on: LXRb:RXRa (NR concentration 270 nM, RXRa partner concentration 90 nM)
Procedure, shortened: as §1

[5] = tested on: LXRb homodimer (NR concentration 270 nM)
Procedure, shortened: as §1

[6] = tested on: PPARa:RXRa (NR concentration 270 nM, RXRa partner concentration 90 nM)
Procedure, shortened: as §1

[7] = tested on: PPARg:RXRa (NR concentration 180 nM, RXRa partner concentration 90 nM)
Procedure, shortened: as §1

[8] = tested on: PPARg:RXRa 270nM:90nM, anti-RXR (NR concentration 270 nM, RXRa partner concentration 90 nM)
Procedure, shortened: as §1

[9] = tested on: PPARg:RXRa 30nM:10nM, anti-RXR (NR concentration 30 nM, RXRa partner concentration 10 nM)
Procedure, shortened: as §1

[10] = tested on: PPARg:RXRa 90nM:30nM, anti-RXR (NR concentration 90 nM, RXRa partner concentration 30 nM)
Procedure, shortened: as §1

[11] = tested on: PPARg:RXRa DBDmut IVT, anti-RXR (DBD mutation: RXRa K156A/R161A, NR concentration 270 nM, RXRa partner concentration 90 nM)
Procedure, shortened: as §1

[12] = tested on: PPARg:RXRa IVT, anti-PPARg (NR concentration 270 nM, RXRa partner concentration 90 nM)
Procedure, shortened: as §1

[13] = tested on: PPARg DBDmut:RXRa IVT, anti-PPARg (DBD mutation: PPARg1 K132A/R137A, NR concentration 270 nM, RXRa partner concentration 90 nM)
Procedure, shortened: as §1

[14] = tested on: PPARg DBDmut IVT, anti-PPARg (DBD mutation: PPARg1 K132A/R137A, NR concentration 270 nM)
Procedure, shortened: as §1

[15] = tested on: PPARg homodimer (NR concentration 180 nM)
Procedure, shortened: as §1

[16] = tested on: PXR:RXRa (NR concentration 270 nM, RXRa partner concentration 90 nM)
Procedure, shortened: as §1

[17] = tested on: PXR homodimer (NR concentration 270 nM)
Procedure, shortened: as §1

[18] = tested on: RARa:RXR (NR concentration 270 nM, RXRa partner concentration 90 nM)
Procedure, shortened: as §1

[19] = tested on: RARa homodimer (NR concentration 270 nM)
Procedure, shortened: as §1

[20] = tested on: RARb:RXRa (NR concentration 270 nM, RXRa partner concentration 90 nM)
Procedure, shortened: as §1

Row | Sequence | PBM binding z-score [1] | PBM binding z-score [2] | PBM binding z-score [3] | PBM binding z-score [4] | PBM binding z-score [5] | PBM binding z-score [6] | PBM binding z-score [7] | PBM binding z-score [8] | PBM binding z-score [9] | PBM binding z-score [10] | PBM binding z-score [11] | PBM binding z-score [12] | PBM binding z-score [13] | PBM binding z-score [14] | PBM binding z-score [15] | PBM binding z-score [16] | PBM binding z-score [17] | PBM binding z-score [18] | PBM binding z-score [19] | PBM binding z-score [20]
1 | GGAACGACGGCAAGTTGATAGCAGAGTTTGATGG | -0.255 | -0.528 | -0.627 | -0.839 | -0.999 | -0.669 | 0.538 | -0.859 | -0.288 | -0.679 | -0.476 | -0.312 | -0.309 | -0.721 | -0.705 | -0.547 | 0.0619 | -0.23 | -0.783 | -0.715
2 | TCTAGTTGGTCAAAAGTCACACACTCGAAATGCG | 1.12 | 1.12 | 0.475 | 1.12 | 0.73 | 3.03 | 5.72 | 6.29 | 6.15 | 7.23 | 2.33 | 2.69 | 0.872 | 1.33 | 2 | 1.02 | 0.426 | 1.64 | 1.24 | 1.35
3 | TCTTGTAAATCAATAGAGGTTAAGAAAGTGCGCT | 0.793 | 3.32 | 0.658 | 1.86 | 0.26 | 1.86 | 0.0624 | 1.82 | 3.77 | 2.44 | 2.07 | 0.72 | 0.946 | 0.876 | 0.652 | 2.65 | 0.467 | 1.72 | 0.812 | 1.13
4 | TCTATTAGTTGATAAGGGCAACCGAAACAGCGGA | 0.612 | 0.486 | 0.203 | 0.463 | 0.396 | 0.736 | 0.322 | 1.86 | 3.81 | 2.97 | 1.65 | 0.714 | 0.803 | 1.07 | 0.853 | 0.671 | 0.649 | 0.881 | 0.996 | 1.6
5 | TAGCCCAGGTCATTCAGGGGCCAGTATAGAAAGC | 5.03 | 4.14 | 0.808 | 2.98 | 0.952 | 3.9 | 2.2 | 2.46 | 0.688 | 1.57 | 0.643 | 2.16 | -0.0273 | 0.498 | 2.32 | 3.28 | 0.378 | 3.94 | 0.0689 | 3.67
6 | AATACAGGGTCACTACGCCAGAGTAGGTACGAAT | 6.43 | 4.99 | 1.13 | 4.16 | 1.17 | 5.41 | 6.19 | 5.01 | 2.58 | 3.89 | 2.98 | 4.51 | 2.04 | 1.71 | 2.16 | 3.28 | 0.564 | 4.53 | 1.63 | 4.17
7 | CGAACTAGGTCATGGACAGGACAGTGAATAGTAA | 3.85 | 2.37 | -0.0954 | 1.81 | -0.546 | 4.79 | 8.05 | 6.56 | 4.17 | 6.19 | 8.1 | 8.31 | 3.01 | 0.998 | 1.68 | 1.65 | -0.17 | 2.55 | 0.249 | 3.88
8 | TAGCCTAGGTCCGATCGGGCCAGTATACGCTATA | -1.62 | -1.4 | -0.978 | -1.3 | -1.45 | -0.907 | -0.184 | -1.28 | -1.09 | -1.31 | -1.07 | -0.553 | -0.601 | -1.51 | -1.58 | -1.01 | -1.16 | -1.17 | -1.53 | -1
9 | CGTCCAAGGTCAAGGACAGTGAAAGAGACTCGAA | 6.84 | 4.98 | 0.198 | 3.81 | 0.401 | 5.57 | 5.12 | 5.16 | 1.84 | 3.73 | 3.23 | 3.38 | 1.03 | -0.206 | 2.55 | 3.63 | 0.575 | 4.25 | 1.12 | 5.22
10 | CGAACGAGGGCATGGGTTGATAGCAAATGCCGAT | 0.548 | 0.397 | -0.228 | 0.329 | -0.69 | 2.01 | 3.1 | 3.6 | 1.43 | 3.25 | 2.5 | 2.69 | -0.338 | 0.301 | 0.704 | 0.517 | 0.232 | 0.938 | -0.224 | 2.05
11 | CCTACTTGGTCAGGAGGTCACACACCGGATATGA | 3.55 | 3.69 | 2.02 | 3.39 | 0.285 | 4.29 | 3.39 | 3.9 | 1.75 | 3.1 | 1.61 | 3.56 | 0.756 | 0.0151 | 3.23 | 4.26 | 1.05 | 4.89 | 2.31 | 3.75
12 | GATACAGGGTCAAAGCCAGAGTACGCGTATTGAT | 7.15 | 4.59 | 0.214 | 3.97 | 0.158 | 5.59 | 5.42 | 5.39 | 2.26 | 4.25 | 2.68 | 3.63 | 1.47 | 0.035 | 2.25 | 3.75 | 0.314 | 4.76 | 0.583 | 4.03
13 | TCTAGTTGGTCACGGAGGTCACCCACGACGGGTA | 3.16 | 3.23 | 2.36 | 2.91 | 0.635 | 3.67 | 3.23 | 4.07 | 3.3 | 3.64 | 2.32 | 4.17 | 1.19 | 1.25 | 3.92 | 4.61 | 1.6 | 4.66 | 1.42 | 3.89
14 | CTCGAAAGGTCGGTAGAGGTGAGTATACGGATAA | 2.48 | 2.01 | 0.0371 | 1.32 | -0.315 | 2.86 | 1.02 | 1.75 | 0.538 | 0.994 | -0.427 | 1.32 | -0.234 | 0.272 | 1.1 | 2.69 | 0.0204 | 2.63 | 0.416 | 3.13
